# Test results from PubChem BioAssay (NCI).
# About 83,000 compounds went through this panel and 20% of them were active in at least one assay; those are over-represented in the sample as a whole.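 Note: values are percent growth. 100 is the growth of untreated cells, values between 100 and 0 indicate rising inhibition; between -100 and 0 indicates cell death.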 Unmarked numbers belong to inactive results. The source made the active and inactive calls.
# Tested on: SK-MEL-28 melanoma
# Experiment: NCI-60 one-dose screen, 48 h (100 = growth as untreated, 0 = no growth, -100 = all killed)
# Settings: 10 µM unless noted
# Protocol: Growth inhibition of the SK-MEL-28 human tumor cell line is measured as a screen for anti-cancer activity. Cells are grown in 96 well plates and exposed to the test compound for 48 hours. Compounds are tested at a single concentration, which is 10^-5 M for most compounds. The reported endpoint is percent growth (GI% or GIPRCNT), where numbers from 0 - 100% represent growth inhibition, and numbers from -100% - 0 represent cell death. For example, a value of 40 represents 60% growth inhibition. A value of 0 means no net growth occurred over the course of the experiment. A value of -40 indicates 40% of cells at the beginning of the experiment died by the end of the experiment. A value of -100 means all cells are dead at the end of the experiment.
# NCI-60 Human Tumor Cell Lines Screen was performed using the standard one-dose NCI protocol, which is described in more detail at https://dtp.cancer.gov/discovery_development/nci-60/default.htm.
# Compounds with GIPRCNT values below 10 were considered active. Activity score was based on GIPRCNT using the following formula: […]
# Score is 0 for GIPRCNT values of 100 or above, 50 for GIPRCNT values of 0, and 100 for GIPRCNT values of -100.
row,SMILES,growth
1,CCOC(=O)c1cnn(CC(C)O)c1NC(=O)NCc1cccc(F)c1 (stereo not given),113%
2,S=c1ccnc[nH]1,144%
3,CCOC(=O)C1=C(c2ccccc2)N=C2N(c3ccccc3)N=C(C(C)=O)N2C1c1ccc(F)cc1 (stereo not given),105%
4,N#Cc1nn(-c2cc(=O)[nH]c3ccc(Br)cc23)c(N)c1C#N,101%
5,Oc1nc(NCc2ccccc2)sc1/C=C1\C=Nc2ncccc21,69.2%
6,CCOC(=O)C1=C(CC(O)c2ccc(OC)cc2OC)NC(=O)NC1c1ccccc1 (stereo not given),115%
7,Cc1ccc(S(=O)(=O)c2nc(-c3ccccc3)oc2SCC(N)=O)cc1,108%
8,CN(C)Cc1ccc(NC(=O)c2cncc(C#Cc3cnc(N)c4ncccc34)c2)cc1C(F)(F)F,-83.1% (active)
9,Nc1c(Br)cc2c(c1Br)Cc1cc([N+](=O)[O-])ccc1-2,113%
10,CC(C)n1c2ccc(Br)cc2c2c3c(c4c5ccccc5ccc4c21)C(=O)NC3=O,96.5%
11,CCN(CC)c1ccc(-c2cc(-c3cc(OC)c(OC)c(OC)c3)nc(N3CCC(O)CC3)c2C#N)cc1,-46.6% (active)
12,CCN1CCN(CCNc2nccc(-c3c(-c4ccc(F)c(O)c4)nc4occn34)n2)S1(=O)=O,42.2%
13,Cc1nc2ccccc2c(/C=C/c2ccc(F)cc2)c1C(=O)/C=C/c1ccccc1,19.4%
14,CC1(C)CC[C@]23CC[C@]4(C)[C@H](CC[C@@H]5[C@@]6(C)CCNCC(C)(C)[C@@H]6CC[C@]54C)[C@H]2[C@H]1OC3,99.9%
15,CCn1cc(C(=O)N/N=C/c2ccccc2)c(=O)c2cc(F)c(N3CCNC(C)C3)c(F)c21 (stereo not given),-78.8% (active)
16,COC(=O)c1c2c(c(C)[n+]([O-])c1C)C(=O)C(NCc1ccccc1)=CC2=O,61.3%
17,O=S(Nc1ccccc1)c1ccc(Cl)cc1 (stereo not given),107%
18,COc1cc(/C=C/c2cn[nH]c2-c2ccc(C)cc2)cc(OC)c1OC,56.8%
19,COC(=O)c1c(C)nc(C)c2c1C(=O)C=C(NCc1ccccc1)C2=O,108%
20,O=C(CN1C(=O)S/C(=C\C(Cl)=C\c2ccccc2)C1=O)NC1CCS(=O)(=O)C1 (stereo not given),74.9%

row,SMILES,growth
1,O=C(/C=C/c1ccccc1)N(C1CCCCC1)C1CCCCC1,97.9%
2,CC(C)(C)OC(=O)CN1CCc2c(sc3ncnc(N4CCN(c5ccc(F)cc5)CC4)c23)C1,92.5%
3,CC1=C(Cl)C(=O)c2cc(C)ccc2C1=O,94.9%
4,CCn1cc(C(=O)O)c(=O)c2cc(F)c(N3CCN(CC(=O)Nc4ccccc4)C(C)C3)c(F)c21 (stereo not given),97%
5,O=C(NCCN1CCOCC1)OCc1ccc2c(Cl)cc(Cl)c(O)c2n1,71.6%
6,CCOC(=O)C(CCN(C)C)c1ccccc1 (stereo not given),97.8%
7,N#CSc1c[nH]c2ccc(/C=C/C(=O)/C=C(O)/C=C/c3ccc4[nH]cc(SC#N)c4c3)cc12,31.8%
8,COc1ccc(NC(=O)c2ccc(Nc3ncnc4c3cnn4-c3cccc(F)c3)cc2)cc1,113%
9,CCCC(O)Cn1ncc(C(=O)OCC)c1NC(=O)NCc1cccc(C(F)(F)F)c1 (stereo not given),105%
10,CCOC(=O)c1c(NC(=O)c2ccccc2)sc2c3c(ccc12)OCN(C)C3,-92.2% (active)
11,CS(=O)(=O)Nc1cc(-c2ccc3ncnc(Nc4ccc5c(cnn5Cc5ccncc5)c4)c3c2)cnc1Cl,32.5%
12,COC(=O)/C(CCC=C(C)C)=C1\[C@@H](OC(C)=O)C[C@@]2(C)[C@H]1C/C(=N/O)[C@H]1[C@@]3(C)CC/C(=N\O)[C@@H](C)[C@@H]3CC[C@@]12C,111%
13,Nc1cccc(-c2ccc(COc3ccc(CC4SC(=O)NC4=O)cc3)cc2)c1 (stereo not given),55.9%
14,COC1C(O)CC(OC2CC(OC3CC(O[C@@H]4C(=O)c5c(cc6cc(OC7CC(OC8CC(O)C(O)C(C)O8)C(O)C(C)O7)c(C)c(O)c6c5O)CC4[C@H](OC)[C@@H](O)C(C)=O)OC(C)C3O)OC(C)C2O)OC1C (stereo not given in full),-13.9% (active)
15,O=c1oc2ccccc2cc1-c1nn(-c2ccccc2)cc1-c1nn[nH]n1,107%
16,CCCCCCCCn1ccc2cc(NC(=O)CN=[N+]=[N-])ccc21,109%
17,Cc1nc2sc(C(=O)Nc3cccc4ccccc34)c(N)c2cc1C(=O)c1ccccc1,59.8%
18,CS(=O)/C(C#N)=C\C=C\c1cccc(Cl)c1 (stereo not given),24.8%
19,Cc1ccc(O)c(NC(=O)c2cccc(Nc3ccnc(C(F)(F)F)c3)c2)c1,100%
20,C/C=C1/CN(CCCCC)CC[C@H]1C(=O)c1cc2ccccc2[nH]1,111%
